In PubChem BioAssay (NCI):
About 83,000 compounds went through this panel and 20% of them were active in at least one assay; those are over-represented in the sample as a whole.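 Values shown are percent growth following 48 h exposure of cells in 96-well plates to a single concentration of compound; below 10 was considered active.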 A number with no mark means an inactive call. The source made the active and inactive calls.

Legend:
Assay in all cases: NCI-60 one-dose screen, 48 h (100 = growth as untreated, 0 = no growth, -100 = all killed)
Details in all cases: 10 µM unless noted
SK-MEL-2 melanoma = test system: SK-MEL-2 melanoma
EKVX NSCLC = test system: EKVX NSCLC
SN12C renal = test system: SN12C renal
UO-31 renal = test system: UO-31 renal
TK-10 renal = test system: TK-10 renal
ACHN renal = test system: ACHN renal
CAKI-1 renal = test system: CAKI-1 renal
A498 renal = test system: A498 renal
CCRF-CEM leukemia = test system: CCRF-CEM leukemia
MOLT-4 leukemia = test system: MOLT-4 leukemia
SR leukemia = test system: SR leukemia
RPMI-8226 leukemia = test system: RPMI-8226 leukemia
OVCAR-5 ovarian = test system: OVCAR-5 ovarian
OVCAR-4 ovarian = test system: OVCAR-4 ovarian
IGROV1 ovarian = test system: IGROV1 ovarian
OVCAR-3 ovarian = test system: OVCAR-3 ovarian
HS 578T breast = test system: HS 578T breast
NCI/ADR-RES ovarian = test system: NCI/ADR-RES ovarian
OVCAR-8 ovarian = test system: OVCAR-8 ovarian
SK-OV-3 ovarian = test system: SK-OV-3 ovarian

Row | Structure (SMILES) | growth (SK-MEL-2 melanoma) | growth (EKVX NSCLC) | growth (SN12C renal) | growth (UO-31 renal) | growth (TK-10 renal) | growth (ACHN renal) | growth (CAKI-1 renal) | growth (A498 renal) | growth (CCRF-CEM leukemia) | growth (MOLT-4 leukemia) | growth (SR leukemia) | growth (RPMI-8226 leukemia) | growth (OVCAR-5 ovarian) | growth (OVCAR-4 ovarian) [%] | growth (IGROV1 ovarian) | growth (OVCAR-3 ovarian) | growth (HS 578T breast) | growth (NCI/ADR-RES ovarian) | growth (OVCAR-8 ovarian) | growth (SK-OV-3 ovarian)
1 | CC(C)(C)n1cc(-c2ccnc(NCCNS(=O)(=O)c3ccc(C(F)(F)F)cc3)c2)c(-c2cccc(O)c2)n1 | 66.5% | 52.2% | 52.8% | 48.1% | 98.7% | 57.1% | 65.9% | 55.1% | 46.1% | 28.9% | 8.04% (active) | 4.88% (active) | 72.2% | 50.5 | 71.4% | 68.1% | 47.3% | 56.7% | – | –
2 | CC12CCCC(CC(=O)c3[nH]c4ccccc4c31)C2 (stereo not drawn) | 30% | 42.1% | 51.8% | 51.4% | 75.4% | 52.6% | 41.7% | -6.37% (active) | 16.6% | 29.5% | 15.5% | – | 34.6% | 60.7 | 24.6% | -26.1% (active) | 12.8% | 5.24% (active) | 31.1% | 53.4%
3 | C=C1CCC2C(C)(CO)C(O)CCC2(C)C1C/C=C1/C(=O)OCC1O/C=C/c1ccccc1 (stereo not drawn) | 72.7% | 103% | 73.8% | 69.1% | 119% | 87.2% | 77.1% | 86.4% | 10.7% | 21.2% | 27.6% | – | 93.5% | 62.7 | 84.1% | 75.7% | 96.3% | 73.9% | 55.3% | 125%
4 | Cc1ccc2[nH]c(=O)c3c(c2c1)Oc1ncn2nc(-c4ccco4)nc2c1C3c1ccc(Cl)cc1 (stereo not drawn) | 95.6% | 90.9% | 96.2% | 84.9% | 107% | 94.6% | 91.9% | 96.8% | 97.4% | 103% | 106% | 101% | 98.2% | 87.9 | 98% | 111% | 93% | – | – | -90.5% (active)
5 | COc1cc(C(=O)/C=C/c2c(C)n([O-])c3ccc(C(F)(F)F)cc3[n+]2=O)cc(OC)c1OC | 95.5% | 115% | 88.3% | 47.1% | 42.4% | 53.6% | -11.9% (active) | 115% | 36.6% | 65.4% | 24.4% | 59.6% | 122% | – | 111% | -18.9% (active) | 119% | 75.7% | 8.63% (active) | 87.3%
6 | O=C(NS(=O)(=O)c1ccccc1)n1cc(-c2ccncc2)c(-c2ccc(Cl)c(O)c2)n1 | 64% | 104% | 97.4% | 112% | 101% | 86.8% | 99% | 106% | 89.8% | 82.7% | 97.2% | 97.4% | 116% | – | 96.8% | 117% | 106% | 102% | 105% | 102%
7 | C/C(=N/NC(=S)Nc1ccccc1)c1nc2ccc(Cl)cc2[nH]1 | -93.6% (active) | -23.6% (active) | -37.4% (active) | -35.5% (active) | -39.1% (active) | 7.65% (active) | 9.36% (active) | -81.4% (active) | 1.46% (active) | -16.7% (active) | -36.1% (active) | 5.52% (active) | -35.8% (active) | – | 7.58% (active) | -59.5% (active) | – | -12.7% (active) | -39.8% (active) | -17.7% (active)
8 | Cc1nc2cncc(C#Cc3cncc(C(=O)Nc4ccc(CN5CCN(C)CC5)c(C(F)(F)F)c4)c3)c2nc1C | -47.7% (active) | 6.58% (active) | 4.16% (active) | -12.5% (active) | 17.5% | -5.33% (active) | -28.4% (active) | -36.9% (active) | 16.2% | 21.1% | 19.7% | 8.79% (active) | 10.5% | – | -5.34% (active) | 25.9% | -9.83% (active) | 18.5% | 24.6% | -26.8% (active)
9 | CCCCCCN1CSC(=S)N(CCCCCC)C1 | 124% | 91.7% | 104% | 79.3% | 111% | 109% | 81.3% | 94.2% | 88.2% | 107% | 104% | 86.5% | 112% | – | 101% | 109% | 105% | 89.9% | 103% | 107%
10 | CCCCCCCCC(C)OC(=O)c1nn(C(C)=O)c2ccccc12 (stereo not drawn) | 97.7% | 92.2% | 102% | 83.1% | 93.2% | 107% | 91.1% | 109% | 100% | 109% | 126% | 104% | 104% | – | 105% | 110% | 101% | 101% | 95.7% | 109%
11 | Cn1cnc2c(N3CCN(C(=O)OCc4ccc5c(Cl)cc(Cl)c(O)c5n4)CC3)nc(Cl)nc21 | 81% | 66.9% | 63% | 48.2% | 96% | 48.4% | 63.8% | 62.7% | 37.6% | 59.5% | 74.1% | – | 90.5% | 32.7 | 66% | 66.8% | 75.7% | 35.3% | 51.3% | 97.6%
12 | O=[N+]([O-])c1ccc(-c2cn(-c3ccccc3)c(-c3ccccc3)n2)cc1 | 74.8% | 88.7% | 77.6% | 55% | 108% | 95.1% | 87.7% | 82% | 27.3% | 62.7% | 43.3% | -0.221% (active) | 95.4% | – | 64.2% | 97.4% | 97.5% | 85.3% | 70.6% | 79.1%
13 | O=C(NS(=O)(=O)c1ccc2ccccc2c1)n1cc(-c2ccncc2)c(-c2ccc(Cl)c(O)c2)n1 | -2.83% (active) | 65.5% | 68.8% | 56.4% | 116% | 49.6% | 96.2% | 87.7% | 74.1% | 78.9% | 61.8% | 60.2% | 89.8% | – | 60.2% | 133% | 72.4% | 87.6% | 72.5% | 81.8%
14 | CC(C)(C)NCCC(O)c1cc2c(Cl)cc(Cl)cc2c2cc(C(F)(F)F)ccc12 (stereo not drawn) | -69.5% (active) | -63.9% (active) | -80.1% (active) | -88.8% (active) | -85.7% (active) | -75.9% (active) | -68.2% (active) | 16.5% | -50.7% (active) | -61.9% (active) | -77.5% (active) | -40% (active) | -83.2% (active) | – | -63.2% (active) | -88.7% (active) | -56.9% (active) | -80% (active) | – | 15.6%
15 | S=c1[nH]nc(-c2cc3ccc2CCc2ccc(cc2)CC3)n1C1CC1 | 110% | 88.9% | 94.8% | 88.8% | 143% | 102% | 98.6% | 97.8% | 104% | 105% | 109% | 106% | 99.1% | 89.4 | 101% | 108% | 101% | – | – | 113%
16 | CCN(CC)CCC(CNc1ccnc2cc(Cl)ccc12)c1ccccc1 (stereo not drawn) | 56.2% | 90% | 75.8% | 15.2% | 55.9% | 35.3% | 43.4% | 42.3% | 58.6% | 50.7% | 20.5% | 59.3% | 87.9% | – | 80.2% | 79.9% | 46.8% | 83.2% | 61.2% | –
